This is an account of results in the OligoGym collection.

In one experiment the target is TUT1. The experiment is described as follows: pooled miR-30 sensor sort-seq; sequence = guide strand. As to conditions: shRNA.
A further experiment deals with TUSC2. The description is as above. As to conditions: shRNA.
Also: reference of the scale not given here.

Consider AAACACACTTCGAAGTCCCTGG, for which the sensor-assay potency score (higher = more potent) with TUT1 was determined as 0.0034.
In the experiment with TUSC2, TCATAGAACATAGAGCCGCGGC registered a sensor-assay potency score (higher = more potent) of -0.488.
For the sequence TCTAGCAGTGGTGAAGCTGGAG, the sensor-assay potency score (higher = more potent) with TUT1 is -0.366.
Consider TGTCTCCTCATAGAACTCGTGA, for which the sensor-assay potency score (higher = more potent) with TUSC2 is -0.468.
For the sequence TTGGGGTCTCTGCTAGTTCCGA, the sensor-assay potency score (higher = more potent) in the experiment with TUT1 was -1.32.
Consider TCTTGGTGACGATTGTCTCCTC, for which the sensor-assay potency score (higher = more potent) with TUSC2 was -0.566.
